# According to the supplement of paper PMC6992640:
# Key:
# Assay in all cases: cell viability of combination (% of vehicle); higher = less cytotoxic
# Settings in all cases: 1 µM; 72 h; partner dose: 10 nM
# HCI01 [1] = test system: HCI01 (cells of a triple-negative basal-like breast cancer xenograft)
# Protocol: (§1)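 PDX cells were treated for 72 h with each drug at 1 µM plus carfilzomib (10 nM; 100 nM for WHIM2). Luciferase viability is expressed as percent of vehicle.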
# UCD52 [2] = test system: UCD52 (cells of a triple-negative basal-like breast cancer xenograft)
# Protocol: as §1
# WHIM30 = test system: WHIM30 (cells of a triple-negative basal-like breast cancer xenograft)
# Protocol: as §1
# HCI01 [3] = test system: HCI01; remark: listed apart in the source
# Protocol: (§2)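 PDX cells were treated for 72 h with each drug at 1 µM plus afatinib (10 nM; 1 µM for WHIM30). Luciferase viability is expressed as percent of vehicle.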
# UCD52 [4] = test system: UCD52; remark: listed apart in the source
# Protocol: as §2
# WHIM2 = test system: WHIM2 (cells of a triple-negative basal-like breast cancer xenograft)
# Protocol: as §2
compound,measurement,setting,value
CC[C@@H]1/C=C(\C)C[C@H](C)C[C@H](OC)[C@H]2O[C@@](O)(C(=O)C(=O)N3CCCC[C@H]3C(=O)O[C@H](/C(C)=C/[C@@H]3CC[C@H](Cl)[C@H](OC)C3)[C@H](C)[C@@H](O)CC1=O)[C@H](C)C[C@@H]2OC [Pimecrolimus] + CC(C)C[C@H](NC(=O)[C@H](CCc1ccccc1)NC(=O)CN1CCOCC1)C(=O)N[C@@H](Cc1ccccc1)C(=O)N[C@@H](CC(C)C)C(=O)[C@@]1(C)CO1 [Carfilzomib],cell viability of combination,HCI01 [1],95.7
same,cell viability of combination,UCD52 [2],49.2
same,cell viability of combination,WHIM30,11.7
O=C(O)CO.[NH2-].[NH2-].[Pt+2] [Nedaplatin] + CC(C)C[C@H](NC(=O)[C@H](CCc1ccccc1)NC(=O)CN1CCOCC1)C(=O)N[C@@H](Cc1ccccc1)C(=O)N[C@@H](CC(C)C)C(=O)[C@@]1(C)CO1 [Carfilzomib],cell viability of combination,HCI01 [1],71.6
same,cell viability of combination,UCD52 [2],68.8
Cc1cn(-c2cc(NC(=O)c3ccc(C)c(Nc4nccc(-c5cccnc5)n4)c3)cc(C(F)(F)F)c2)cn1 [Nilotinib(AMN-107)] + CC(C)C[C@H](NC(=O)[C@H](CCc1ccccc1)NC(=O)CN1CCOCC1)C(=O)N[C@@H](Cc1ccccc1)C(=O)N[C@@H](CC(C)C)C(=O)[C@@]1(C)CO1 [Carfilzomib],cell viability of combination,HCI01 [1],69.1
same,cell viability of combination,UCD52 [2],45.7
Nc1ccn(C2OC(CO)C(O)C2O)c(=O)n1 (centres undefined) [Cytarabine] + CC(C)C[C@H](NC(=O)[C@H](CCc1ccccc1)NC(=O)CN1CCOCC1)C(=O)N[C@@H](Cc1ccccc1)C(=O)N[C@@H](CC(C)C)C(=O)[C@@]1(C)CO1 [Carfilzomib],cell viability of combination,HCI01 [1],57.8
same,cell viability of combination,UCD52 [2],68.3
CN1CCN(CCOc2cc(OC3CCOCC3)c3c(Nc4c(Cl)ccc5c4OCO5)ncnc3c2)CC1 [Saracatinib (AZD0530)] + CC(C)C[C@H](NC(=O)[C@H](CCc1ccccc1)NC(=O)CN1CCOCC1)C(=O)N[C@@H](Cc1ccccc1)C(=O)N[C@@H](CC(C)C)C(=O)[C@@]1(C)CO1 [Carfilzomib],cell viability of combination,HCI01 [1],66.1
same,cell viability of combination,UCD52 [2],39.3
same,cell viability of combination,WHIM30,21.1
Cc1ccc(C(=O)N(CCCN)C(c2nc3cc(Cl)ccc3c(=O)n2Cc2ccccc2)C(C)C)cc1 (centres undefined) + CN(C)C/C=C/C(=O)Nc1cc2c(Nc3ccc(F)c(Cl)c3)ncnc2cc1O[C@H]1CCOC1 [Afatinib],cell viability of combination,HCI01 [3],50.5
same,cell viability of combination,UCD52 [4],36
same,cell viability of combination,WHIM2,35.8
COc1ncc(-c2ccc3nccc(-c4ccnnc4)c3c2)cc1NS(=O)(=O)c1ccc(F)cc1F + CC(C)C[C@H](NC(=O)[C@H](CCc1ccccc1)NC(=O)CN1CCOCC1)C(=O)N[C@@H](Cc1ccccc1)C(=O)N[C@@H](CC(C)C)C(=O)[C@@]1(C)CO1 [Carfilzomib],cell viability of combination,HCI01 [1],37.6
same,cell viability of combination,UCD52 [2],17.6
same,cell viability of combination,WHIM30,8.27
Nc1c(CC(=O)[O-])cccc1C(=O)c1ccccc1.O.[Na+] [Amfenac Sodium Monohydrate] + CC(C)C[C@H](NC(=O)[C@H](CCc1ccccc1)NC(=O)CN1CCOCC1)C(=O)N[C@@H](Cc1ccccc1)C(=O)N[C@@H](CC(C)C)C(=O)[C@@]1(C)CO1 [Carfilzomib],cell viability of combination,HCI01 [1],76.5
same,cell viability of combination,UCD52 [2],66.3
same,cell viability of combination,WHIM30,23.7
C#Cc1cccc(Nc2ncnc3cc(OCCOC)c(OCCOC)cc23)c1 [Erlotinib] + CC(C)C[C@H](NC(=O)[C@H](CCc1ccccc1)NC(=O)CN1CCOCC1)C(=O)N[C@@H](Cc1ccccc1)C(=O)N[C@@H](CC(C)C)C(=O)[C@@]1(C)CO1 [Carfilzomib],cell viability of combination,HCI01 [1],66.8
same,cell viability of combination,UCD52 [2],49.1
same,cell viability of combination,WHIM30,27.4
C=CC(=O)Nc1cc(Nc2nccc(-c3cn(C)c4ccccc34)n2)c(OC)cc1N(C)CCN(C)C + CN(C)C/C=C/C(=O)Nc1cc2c(Nc3ccc(F)c(Cl)c3)ncnc2cc1O[C@H]1CCOC1 [Afatinib],cell viability of combination,HCI01 [3],40
same,cell viability of combination,UCD52 [4],50.2
same,cell viability of combination,WHIM2,34.9
CNCCC(Oc1ccc(C(F)(F)F)cc1)c1ccccc1.Cl (centres undefined) [Fluoxetine HCl] + CC(C)C[C@H](NC(=O)[C@H](CCc1ccccc1)NC(=O)CN1CCOCC1)C(=O)N[C@@H](Cc1ccccc1)C(=O)N[C@@H](CC(C)C)C(=O)[C@@]1(C)CO1 [Carfilzomib],cell viability of combination,HCI01 [1],72.4
same,cell viability of combination,UCD52 [2],52.6
same,cell viability of combination,WHIM30,16.3
CC(C)(C)c1ccc(C(O)CCCN2CCC(C(O)(c3ccccc3)c3ccccc3)CC2)cc1 (centres undefined) [Terfenadine] + CC(C)C[C@H](NC(=O)[C@H](CCc1ccccc1)NC(=O)CN1CCOCC1)C(=O)N[C@@H](Cc1ccccc1)C(=O)N[C@@H](CC(C)C)C(=O)[C@@]1(C)CO1 [Carfilzomib],cell viability of combination,HCI01 [1],77.1
same,cell viability of combination,UCD52 [2],64.9
same,cell viability of combination,WHIM30,15.5
CC(=O)c1cc2c(o1)C(=O)c1ccccc1C2=O [Napabucasin] + CC(C)C[C@H](NC(=O)[C@H](CCc1ccccc1)NC(=O)CN1CCOCC1)C(=O)N[C@@H](Cc1ccccc1)C(=O)N[C@@H](CC(C)C)C(=O)[C@@]1(C)CO1 [Carfilzomib],cell viability of combination,HCI01 [1],22.6
same,cell viability of combination,UCD52 [2],15.7
same,cell viability of combination,WHIM30,5.17
COc1cccc2c1C(=O)c1c(O)c3c(c(O)c1C2=O)CC(O)(C(=O)CO)CC3OC1CC(N)C(O)C(C)O1.Cl (centres undefined) [Doxorubicin (Adriamycin) HCl] + CC(C)C[C@H](NC(=O)[C@H](CCc1ccccc1)NC(=O)CN1CCOCC1)C(=O)N[C@@H](Cc1ccccc1)C(=O)N[C@@H](CC(C)C)C(=O)[C@@]1(C)CO1 [Carfilzomib],cell viability of combination,HCI01 [1],60.9
same,cell viability of combination,UCD52 [2],30.2
same,cell viability of combination,WHIM30,7.61
C=C1C(=CC=C2CCCC3(C)C2CCC3C(C)CCCC(C)C)CC(O)CC1O (centres undefined) [Alfacalcidol] + CC(C)C[C@H](NC(=O)[C@H](CCc1ccccc1)NC(=O)CN1CCOCC1)C(=O)N[C@@H](Cc1ccccc1)C(=O)N[C@@H](CC(C)C)C(=O)[C@@]1(C)CO1 [Carfilzomib],cell viability of combination,HCI01 [1],55.4
same,cell viability of combination,UCD52 [2],41
same,cell viability of combination,WHIM30,16.6
Cl.O.O=C1Cc2cc(CCN3CCN(c4nsc5ccccc45)CC3)c(Cl)cc2N1 [Ziprasidone hydrochloride monohydrate] + CC(C)C[C@H](NC(=O)[C@H](CCc1ccccc1)NC(=O)CN1CCOCC1)C(=O)N[C@@H](Cc1ccccc1)C(=O)N[C@@H](CC(C)C)C(=O)[C@@]1(C)CO1 [Carfilzomib],cell viability of combination,HCI01 [1],79.6
same,cell viability of combination,UCD52 [2],64.2
same,cell viability of combination,WHIM30,22.5
COc1cccc2c1C(=O)c1c(O)c3c(c(O)c1C2=O)C[C@@](O)(C(C)=O)C[C@@H]3O[C@H]1C[C@H](N)[C@H](O)[C@H](C)O1.Cl [Daunorubicin HCl] + CC(C)C[C@H](NC(=O)[C@H](CCc1ccccc1)NC(=O)CN1CCOCC1)C(=O)N[C@@H](Cc1ccccc1)C(=O)N[C@@H](CC(C)C)C(=O)[C@@]1(C)CO1 [Carfilzomib],cell viability of combination,HCI01 [1],79.9
same,cell viability of combination,UCD52 [2],17.1
same,cell viability of combination,WHIM30,4.41
Cn1cnc2c(F)c(Nc3ccc(Br)cc3F)c(C(=O)NOCCO)cc21 + CC(C)C[C@H](NC(=O)[C@H](CCc1ccccc1)NC(=O)CN1CCOCC1)C(=O)N[C@@H](Cc1ccccc1)C(=O)N[C@@H](CC(C)C)C(=O)[C@@]1(C)CO1 [Carfilzomib],cell viability of combination,HCI01 [1],67.1
same,cell viability of combination,UCD52 [2],50.1
same,cell viability of combination,WHIM30,36.1
CCc1c(Cl)c(O)c(Cl)c(O)c1C(=O)OC1C(C)OC(OCC2=CC=CCC(O)C(C)=CC(CC)C(OC3OC(C)(C)C(OC(=O)C(C)C)C(O)C3O)C(C)=CC(C)=CCC(C(C)O)OC2=O)C(OC)C1O (centres undefined) [Fidaxomicin] + CC(C)C[C@H](NC(=O)[C@H](CCc1ccccc1)NC(=O)CN1CCOCC1)C(=O)N[C@@H](Cc1ccccc1)C(=O)N[C@@H](CC(C)C)C(=O)[C@@]1(C)CO1 [Carfilzomib],cell viability of combination,HCI01 [1],92.5
same,cell viability of combination,UCD52 [2],62.7
same,cell viability of combination,WHIM30,21.2
Cc1nc(Nc2ncc(C(=O)Nc3c(C)cccc3Cl)s2)cc(N2CCN(CCO)CC2)n1 + CN(C)C/C=C/C(=O)Nc1cc2c(Nc3ccc(F)c(Cl)c3)ncnc2cc1O[C@H]1CCOC1 [Afatinib],cell viability of combination,HCI01 [3],41.5
same,cell viability of combination,UCD52 [4],27.6
same,cell viability of combination,WHIM2,30.8
CC(C)C1=CC(=C2NNC(=O)N2c2ccc3c(ccn3C)c2)C(=O)C=C1O [Ganetespib (STA-9090)] + CC(C)C[C@H](NC(=O)[C@H](CCc1ccccc1)NC(=O)CN1CCOCC1)C(=O)N[C@@H](Cc1ccccc1)C(=O)N[C@@H](CC(C)C)C(=O)[C@@]1(C)CO1 [Carfilzomib],cell viability of combination,HCI01 [1],66.1
same,cell viability of combination,UCD52 [2],58.6
same,cell viability of combination,WHIM30,23.7
CC(C)(C)Cn1c(N)nc2ccc(-c3[nH]c(C(C)(C)C)nc3-c3ccc(F)cc3)nc21.CS(=O)(=O)O.CS(=O)(=O)O + CC(C)C[C@H](NC(=O)[C@H](CCc1ccccc1)NC(=O)CN1CCOCC1)C(=O)N[C@@H](Cc1ccccc1)C(=O)N[C@@H](CC(C)C)C(=O)[C@@]1(C)CO1 [Carfilzomib],cell viability of combination,HCI01 [1],61.9
same,cell viability of combination,UCD52 [2],29.3
same,cell viability of combination,WHIM30,14.4
CC(Oc1cc(-c2cnn(C3CCNCC3)c2)cnc1N)c1c(Cl)ccc(F)c1Cl [(R)-Crizotinib] + CC(C)C[C@H](NC(=O)[C@H](CCc1ccccc1)NC(=O)CN1CCOCC1)C(=O)N[C@@H](Cc1ccccc1)C(=O)N[C@@H](CC(C)C)C(=O)[C@@]1(C)CO1 [Carfilzomib],cell viability of combination,HCI01 [1],146
same,cell viability of combination,UCD52 [2],49.1
same,cell viability of combination,WHIM30,27.4
CC1=CC(=O)c2ccccc2C1=O [Menadione] + CC(C)C[C@H](NC(=O)[C@H](CCc1ccccc1)NC(=O)CN1CCOCC1)C(=O)N[C@@H](Cc1ccccc1)C(=O)N[C@@H](CC(C)C)C(=O)[C@@]1(C)CO1 [Carfilzomib],cell viability of combination,HCI01 [1],78.2
same,cell viability of combination,UCD52 [2],62
same,cell viability of combination,WHIM30,21.4
